Most compounds without a hit are left out; they make up all but 5% or so of the library.
HEK293 cAMP cs: parental HEK293 cAMP activation (counter-screen); parental HEK293 CNG cAMP sensor, membrane potential fluorescence; Potency, µM (highest dose often 57.1 µM), usual class: activators; 73,000 compounds, 2.5% hits; AID 938; note: nearly all actives have a fitted effect of over 55% in size
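Counterscreen for endogenous-receptor signalling: CNG-channel HEK 293 cells report cAMP rise by membrane depolarization. After 60 min dye equilibration with 100 uM RO 20-1724, compounds incubated 30 min before bottom-read fluorescence at 590 nm.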
USP2a inhib: USP2a (human) protease inhibition. O75604. USP2a enzymatic assay, qHTS inhibition. Potency, µM (titrated, usually from 38.3 µM), usual class: inhibitors. 60,000 compounds, 0.1% hits; note: nearly all actives have a fitted effect of over 60% in size
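20 nM USP2 core + cpd, 30 min RT; add 20 nM Ub-PLA2/20 uM NBD C6-HPC; read Ex460/Em535 at 0 h and 2.5 h. Normalized to NEM; qHTS curve fit/classification.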
TSHR agonist: TSH receptor (human) agonism. HEK293-CNG-TSHR cells (CNG channel as cAMP sensor), membrane potential dye, cAMP. 73,000 compounds, 0.48% hits. AID 926. Potency, µM (titrated, usually from 57.1 µM), hits mostly activators. P16473; active = well fitted activation curve with a large enough effect in the main read-out, with a control signal flat, not every such curve was filed as active; inconclusive = small, poorly fitted or top-dose-only effect, or a change in a side signal; inactive = no such curve, though single readings can be large or run the other way; reference of the percent scale not stated here;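 note: the control signal comes from parental cells without the receptor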
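HEK 293 cells stably expressing TSHR and a cAMP-gated CNG channel; parental CNG-only cells as counterscreen. Cells preloaded 60 min with membrane potential dye plus 100 uM RO 20-1724, then compound 30 min; fluorescence read at 590 nm.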
CRE-bla Fsk: CRE-bla signaling modulation under forskolin stimulation. Potency, µM (highest dose often 38.2 µM), hits mostly activators. CHO CRE-bla reporter (cAMP response element driving beta-lactamase), forskolin EC10, beta-lactamase ratio. 71,000 compounds, 2.5% hits; active = well fitted activation curve with a large enough effect in the signal ratio, with a control signal flat, not every such curve was filed as active; inconclusive = small, poorly fitted or top-dose-only effect, or effect the other way, or a change in a side signal; the % refers to the signal ratio
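Modulation of forskolin signalling: compounds in titration series added with EC10 NKH 477 to CHO cells carrying a CRE-driven beta-lactamase reporter, 3 h, 37C. CCF4 FRET ratio (460/530 nm, ex 405 nm) gives %activity and AC50.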
Casp7 inh: blocks human caspase-7 allosterically or competitively | Potency, µM (highest dose often 57.5 µM), usual class: inhibitors | P55210 | recombinant caspase-7, Ac-DEVD-AFC fluorescence rate | 75,000 compounds, 0.02% hits; active = well fitted inhibition curve with a large enough effect in the main read-out, with a control signal flat, not every such curve was filed as active; inconclusive = small, poorly fitted or top-dose-only effect, or a change in a side signal
Casp1 inh: caspase-1 (human) inhibition, allosteric or competitive; P29466; Caspase-1 enzyme, Ac-WEHD-AFC fluorogenic rate; Potency, µM (titrated, usually from 57.5 µM), most hits filed as inhibitors; 75,000 compounds, 0.03% hits
Target sequence (P29466 120-297 limits assumed): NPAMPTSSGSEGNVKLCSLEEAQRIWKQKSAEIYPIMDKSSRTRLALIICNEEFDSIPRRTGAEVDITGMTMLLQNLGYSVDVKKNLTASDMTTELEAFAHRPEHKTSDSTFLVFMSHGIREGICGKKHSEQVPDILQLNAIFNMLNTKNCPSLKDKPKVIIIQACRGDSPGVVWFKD
Target sequence (P29466 317-404 limits assumed): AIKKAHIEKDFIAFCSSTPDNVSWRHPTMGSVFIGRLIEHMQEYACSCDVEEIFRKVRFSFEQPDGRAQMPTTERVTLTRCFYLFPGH
Each line names hits and unclear results; the compound was inactive in the other large screens; ! = a repeat was not active. Unless noted, calls come from the whole dose curve; as a rule, active = well fitted curve in the direction sought with a large enough effect; inconclusive = small, poorly fitted or top-dose-only effect, or another doubt; inactive = no such curve, though single readings can be large; an effect the other way counts as inactive or inconclusive.

Nc1nc(-c2ccccc2)c(-c2ccccc2)c(-c2nc(N)nc(-c3ccccc3)c2-c2ccccc2)n1	none (no result: USP2a inhib)
Cc1ccccc1NC(=O)c1nc[nH]c1C(=O)NCc1ccccc1	CRE-bla Fsk 12.6µM
CCOC(=O)c1cnc(NCc2ccccc2)nc1C	none
COc1ccc(C(=O)Nc2ccc(-c3cn4ccsc4n3)cc2)cc1S(=O)(=O)N1CCOCC1	CRE-bla Fsk 2µM
c1ccc(SCCSc2ccccc2)cc1	none (no result: USP2a inhib)
CC(C)=CC1C(C(=O)Nc2ccc(Br)cn2)C1(C)C (stereo unspecified)	HEK293 cAMP cs 25µM, TSHR agonist inconclusive
O=c1c(-c2ccc(F)cc2)nc2cnc(N3CCOCC3)nc2n1C1CC1	CRE-bla Fsk 5.01µM, Casp7 inh inconclusive (no result: Casp1 inh)
COc1ccc(-c2c(O)c3c(OC)c4c(cc3oc2=O)OC(C)(C)C=C4)cc1	USP2a inhib 10µM (no result: HEK293 cAMP cs, TSHR agonist, CRE-bla Fsk)
CCn1c(=S)sc2c(=O)n(-c3ccccc3)c(SCC(=O)NCc3ccco3)nc21	HEK293 cAMP cs 20µM, TSHR agonist inconclusive, CRE-bla Fsk inconclusive
COC(=O)c1c(-c2ccc(F)cc2)csc1NC(=O)c1ccco1	HEK293 cAMP cs 4µM, TSHR agonist inconclusive, CRE-bla Fsk 0.4µM
CC1(C)[C@@H]2CC[C@@]1(CS(=O)(=O)Nc1ccccc1)C(=O)C2	none (no result: USP2a inhib)
N#Cc1c(C(F)(F)F)cc(-c2ccco2)nc1SCc1ccncc1	HEK293 cAMP cs inconclusive, TSHR agonist inconclusive (no result: USP2a inhib)
COc1ccc(C(c2nnnn2Cc2ccccc2)N2CCN(c3ccccc3)CC2)cc1 (stereo unspecified)	HEK293 cAMP cs inconclusive, TSHR agonist inconclusive (no result: USP2a inhib)
CCC(=O)N1CCCc2cc(S(=O)(=O)N3CCN(c4ccccc4F)CC3)ccc21	HEK293 cAMP cs 25.1µM, TSHR agonist inconclusive, CRE-bla Fsk inconclusive (no result: USP2a inhib)
CN1CCc2c(sc(/N=C/c3cccs3)c2C(N)=O)C1	CRE-bla Fsk 10µM, Casp7 inh inconclusive, Casp1 inh inconclusive
CCOC(=O)c1c(O)[nH]c(=O)c(CC)c1C	none (no result: USP2a inhib)
O=C(O)NCC1CCCCC1 (tested in a mixture with another compound)	none (no result: USP2a inhib)
CC(C)c1cccc2cc3c(nc12)-c1cccc(=O)n1C3	HEK293 cAMP cs inconclusive, TSHR agonist inconclusive, CRE-bla Fsk inconclusive (no result: USP2a inhib)
Cn1c(=O)c(-c2ccccc2)nc2cnc(N3CCOCC3)nc21	CRE-bla Fsk inconclusive, Casp7 inh inconclusive (no result: Casp1 inh)
C=CCCC/C=C(/C)C(OCc1ccc(OC)cc1)C(CC/C=C(\C)C(N)=O)OC (stereo unspecified)	none (no result: USP2a inhib, CRE-bla Fsk)
O=C(OCC(=O)N1CCN(C(=O)c2ccco2)CC1)c1ccccc1OCc1ccc(Cl)cc1	HEK293 cAMP cs 25µM, TSHR agonist inconclusive
CCc1c(C)c2cc(Cl)c(O)c(CN(C)C)c2oc1=O	CRE-bla Fsk 10µM, Casp7 inh inconclusive (no result: Casp1 inh)
COC(=O)NC(c1cccc(F)c1)[C@@]1(C(=O)OC)CCCC1=O (stereo partly specified)	none (no result: USP2a inhib, TSHR agonist, CRE-bla Fsk)
CCOc1ccc2[nH]c(=O)c(CN(Cc3cccs3)Cc3nnnn3C(C)(C)C)cc2c1	HEK293 cAMP cs 25.1µM, TSHR agonist inconclusive
O=C(Nc1ccc2nc(-c3cccs3)c(-c3cccs3)nc2c1)N1CCOCC1	CRE-bla Fsk 10µM, Casp7 inh inconclusive (no result: Casp1 inh)
CN(C)S(=O)(=O)c1cccc(C(=O)Nc2cc(Cl)ccc2O)c1	none
c1cncc(-c2nc(NCc3cccs3)c3ccccc3n2)c1	TSHR agonist 31.6µM, CRE-bla Fsk inconclusive
COc1ccc(-c2cc(C(=O)N3CCN(c4ccccn4)CC3)c3ccccc3n2)cc1	CRE-bla Fsk inconclusive (no result: TSHR agonist)
COC(=O)[C@@]1(Cc2ccccc2)[C@H]2c3cc(C(=O)N4CCCC4)[nH]c3C[C@H]2CN1C(=O)c1ccccc1	CRE-bla Fsk 2µM (no result: USP2a inhib)
CN1CCN(c2ncc3nc(-c4ccc(F)cc4)c(=O)n(C4CC4)c3n2)CC1	USP2a inhib 10µM, CRE-bla Fsk inconclusive, Casp7 inh inconclusive (no result: Casp1 inh)
COc1ccc(-c2nnc(SCC(=O)N3CCc4ccccc4C3)o2)cc1	HEK293 cAMP cs 25.1µM, TSHR agonist inconclusive, CRE-bla Fsk inconclusive
